# Among all 20,000 compounds or so, about 660 (3.3%) were called active.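 Rule for the calls: active = enzyme reaction rate more than 3 SD below the solvent-only control wells on the same plate; inactive = the rest.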 The full list was thinned out, with actives kept by preference.
# Molecular target: Ferrochelatase, mitochondrial (Homo sapiens) (UniProt P22830)
# Assay: inhibitors of human ferrochelatase, primary screen, biochemical, purified FECH, Ni-mesoporphyrin absorbance (AID 1671448)
# Settings: Ni-mesoporphyrin absorbance 550 nm, screened at 10 µM (by protocol)
# Sequence of Ferrochelatase, mitochondrial (Homo sapiens) (P22830 whole entry, looked up): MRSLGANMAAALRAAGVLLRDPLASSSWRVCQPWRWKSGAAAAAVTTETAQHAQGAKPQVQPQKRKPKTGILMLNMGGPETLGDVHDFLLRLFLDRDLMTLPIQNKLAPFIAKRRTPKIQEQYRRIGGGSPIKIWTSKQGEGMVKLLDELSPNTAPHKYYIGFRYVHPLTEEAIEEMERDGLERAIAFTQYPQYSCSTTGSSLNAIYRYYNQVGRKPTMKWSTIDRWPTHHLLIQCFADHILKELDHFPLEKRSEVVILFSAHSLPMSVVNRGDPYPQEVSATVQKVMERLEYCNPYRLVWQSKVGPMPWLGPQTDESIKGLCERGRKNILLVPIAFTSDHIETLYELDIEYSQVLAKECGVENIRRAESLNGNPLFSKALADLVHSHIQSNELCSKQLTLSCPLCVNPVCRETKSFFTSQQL
row,Compound,outcome
1,CCOc1c(N2CCc3ccccc3C2)c(=O)c1=O,inactive
2,Cc1ccccc1C(C(=O)N1CCCOCC1)N(C)C (stereo not given),inactive
3,CCc1cc(Sc2ccccc2NC(=O)c2ccc(Br)cc2)n2nc(C)nc2n1,inactive
4,COc1ccc(CNc2nc3nc(CNc4ccc(C)c(Cl)c4)cc(=O)n3[nH]2)cc1,inactive
5,CCC1=C(c2ccc(OC)cc2)S(=O)(=O)N(CC(=O)NCc2ccc(OC(C)C)cc2)C1=O,inactive
6,CC(COc1ccccc1)NCc1nnc(-c2ccccc2)o1 (stereo not given),active
7,CSC(C)(C)CC(C)NCC(=O)Nc1ccccc1C (stereo not given),inactive
8,Cn1c(=O)n(CC(=O)NCc2cccs2)c(=O)c2cnc(-c3ccccc3)nc21,inactive
9,Cc1ccc(-c2ccnc(-c3ccc(CCC(=O)O)cc3)n2)c(C)n1,inactive
10,COc1cccc(CN2CC(=O)N(Cc3cccc(C(F)(F)F)c3)c3ccccc3S2(=O)=O)c1,inactive
11,O=C(NCc1ccccc1)c1nc[nH]c1C(=O)NCc1cccc(C(F)(F)F)c1,active
12,O=C(NCC1CCN(Cc2ccccc2F)C1)c1cc(Cl)no1 (stereo not given),inactive
13,COc1ccc(CNc2nc3nc(CN4CCN(c5ccccc5OC)CC4)cc(=O)n3[nH]2)cc1,active
14,COc1cccc(Cn2c(CNS(=O)(=O)c3cccc(Cl)c3)nc3cccnc32)c1,inactive
15,CCc1cccc(NS(=O)(=O)c2ccc3c(c2)CCN3C(=O)CCC(=O)N2CCOCC2)c1,inactive
16,CC(C)NC(=O)C1CCC(Cn2c(=O)c3sccc3n(CC(=O)NCc3ccco3)c2=O)CC1 (stereo not given),inactive
17,CCC1(CC)CN(C(=O)c2nnc(COC)o2)CCO1,inactive
18,CC(Cc1ccc2c(c1)OCO2)CN1CCC(NS(C)(=O)=O)CC1 (stereo not given),inactive
19,Cc1ccc2c(CC(=O)NCc3csc(C)n3)cc(=O)oc2c1,inactive
20,Cc1cc(C)n2nc(CN(C(=O)c3ccco3)c3ccc(Cl)cc3)nc2n1,inactive
21,Cc1ccc2nc(CNC(=O)Cc3ccc4c(c3)OCO4)[nH]c2c1,inactive
22,Cc1cccc(-c2nc3nc(CN(C)Cc4ccccc4)cc(=O)n3[nH]2)c1,active
23,Cc1ccc(S(=O)(=O)N2CCN(c3cc(-c4ccc(F)cc4)ncn3)CC2)cc1C,inactive
24,Cc1nnnn1CCCN1CCC(Cc2cccc(C(=O)O)c2)CC1,inactive
25,CC(C)c1nc(CN(C)C(=O)c2cnn3ccn(C)c23)cs1,inactive
26,CCOc1ccc(CCNC(=O)CN2C(=O)C=C(CC(=O)OC)Nc3ccccc32)cc1OCC,inactive
27,O=C(O)c1cccnc1CN1CCN(Cc2ccc3c(c2)OCO3)CC1,inactive

row,Compound,outcome
1,CCc1cc(-c2nccn2CCCc2nn[nH]n2)on1,inactive
2,CCCc1c(C)nc2ncnn2c1Sc1ccccc1NC(=O)c1cccs1,inactive
3,COc1nc2c(cc1CNC(=O)c1ccncc1F)C(=O)N(C1CCCC1)C2,inactive
4,CC(C)CNc1nc(Nc2ccc(Cl)cc2)c2cnn(-c3ccccc3)c2n1,inactive
5,Cc1cc(NC(=O)c2ccc(C(C)(C)C)cc2)n(-c2ncnc3c2cnn3-c2ccc(Cl)cc2)n1,inactive
6,Cc1noc(C)c1S(=O)(=O)N1CC(c2cccnc2)C1,inactive
7,CC(=O)N1CCN(Cc2nc3c(C)c(C)ccc3[nH]2)CC1,inactive
8,CCCN(CCC)C(=O)C1CCCN(c2ncnc3c2nc2n3CCCCC2)C1 (stereo not given),inactive
9,CCCCN(C)c1nc(Nc2ccc(OC)cc2)c2cnn(-c3ccccc3)c2n1,active
10,COc1ccccc1C(=O)Nc1ccccc1Sc1c(C)c(C)nc2nc(-c3ccccc3)nn12,inactive
11,O=S(=O)(NCCCc1nc2ccccc2o1)NCc1ccccc1,inactive
12,CC(C)CCNC(=O)c1nc[nH]c1C(=O)NCC(C)(C)C,inactive
13,CCc1c(C)nc2ncnn2c1Sc1ccc(NC(=O)CC(C)C)cc1,inactive
14,COc1ccccc1NC(=O)CN1CCN(Cc2ccccc2C)S1(=O)=O,inactive
15,Cc1cccc(NCc2cc(=O)n3[nH]c(-c4ccc(C(C)(C)C)cc4)nc3n2)c1,inactive
16,CCc1nc2nc(C)[nH]n2c(=O)c1NC(=O)Nc1cccc(C(F)(F)F)c1,inactive
17,CN(C)c1ccc(CNC(=O)c2nc(N3CCCC3)c3oc4ccccc4c3n2)cc1,inactive
18,Cc1ccc(-c2c(-c3ccccc3)ncn2CCN2CCCC2=O)c(F)c1,inactive
19,CCC(=O)Nc1ccccc1-c1nnc(SC(CC)C(=O)Nc2ccc(OC)cc2)[nH]c1=O (stereo not given),inactive
20,COc1ccc(CNc2nc3nc(CNc4ccc(C)cc4)cc(=O)n3[nH]2)cc1,inactive
21,Cc1cccc(-c2ncc(CNCCNC(=O)c3ccccc3Cl)cn2)c1,inactive
22,CCCS(=O)(=O)N1CCC(n2c(C(F)(F)F)nc3cccnc32)CC1,inactive
23,Cc1c(F)cccc1NC(=O)CNC(c1ccccn1)C(F)(F)F (stereo not given),inactive
24,COc1ccc(CNC(=O)CN2c3ccc(C(C)C)cc3-c3ccccc3S2(=O)=O)cc1,active
25,CCc1cc(Sc2ccccc2NC(=O)c2cccc(Cl)c2)n2nc(C)nc2n1,active
26,CCCSc1ncc(CN2CCC3(CCC(=O)N(C)CC3)CC2)cn1,inactive
27,Cn1nc(-c2ccccc2)c(-c2ccccc2)c(C(=O)Nc2ccc(S(N)(=O)=O)cc2)c1=O,inactive

row,Compound,outcome
1,Cc1ccccc1S(=O)(=O)N1CCN(Cc2nc3cccnc3n2-c2ccccc2)CC1,inactive
2,Cc1nn(C)cc1-c1c(-c2ccccc2)ncn1CCNC(=O)c1ccncc1,inactive
3,CN1CCN(Cc2ccc(-n3cccn3)cc2)CC1C(=O)O (stereo not given),inactive
4,COc1ccc(Nc2cc(C)nc(Nc3ccc(NC(=O)c4ccc(C)cc4)cc3)n2)cc1,inactive
5,O=C(Nc1nc2n(n1)C(c1ccccc1Cl)C=C(c1ccccc1)N2)c1ccccc1F (stereo not given),active
6,Fc1ccc(-c2cc(CNc3nccc(C4CCCC4)n3)no2)cc1,inactive
7,CCn1c(=O)n(-c2ccc(C)c(C)c2)c2nc(-c3cccc(F)c3F)nc(C(N)=O)c21,inactive
8,c1ccc(C2CCN(CCn3ccnc3C3CC3)C2)cc1 (stereo not given),inactive
9,CC(NC(=O)CCc1c[nH]c2ccccc12)c1cn2ncsc2n1 (stereo not given),inactive
10,CN1CCC(Cc2noc(CCc3nc4cccnc4n3C)n2)CC1,inactive
11,Cc1nc(N2CCCCC2)ncc1C(=O)N1CCC2(CCN(C)C2)CC1,inactive
12,O=C(CN1CCN(Cc2ccccc2Cl)S1(=O)=O)Nc1ccc2c(c1)OCCO2,inactive
13,CCc1cc(Sc2ccccc2NC(=O)Cc2ccccc2)n2nc(C)nc2n1,inactive
14,CCOC(=O)N1CCC(NCc2ccccc2-n2ccnc2C)CC1,inactive
15,O=C(O)[C@H]1C[C@@H](O)CCN1C(=O)C1(c2ccc(Cl)cc2)CC1,inactive
16,Cc1noc(C)c1CN(C)Cc1ccc(C2CCCO2)s1 (stereo not given),inactive
17,CCCn1ccnc1C1CC(=O)Nc2c1c(C(C)C)nn2-c1ccccc1 (stereo not given),inactive
18,c1ccc(-c2ccc(-c3nccn3CCN3CCOCC3)s2)cc1,inactive
19,CC(C(=O)NCCc1ccc(S(N)(=O)=O)cc1)N1C(=O)CC(C)(C)Sc2ccccc21 (stereo not given),inactive
20,Cc1cc(C)cc(C(=O)NCCn2c(-c3ccccc3)nc3cccnc32)c1,inactive
21,CC(=O)Nc1ccc(S(=O)(=O)N2CCN(Cc3nc4cccnc4n3-c3ccc(C)cc3)CC2)cc1,active
22,CCOCCCNC(=O)C1CCN(c2ccc(-c3ccc(C)cc3)nn2)CC1,inactive
23,CCc1c(C)nc2ncnn2c1Sc1ccc(NC(=O)Cc2cccs2)cc1,inactive
24,NC(=O)c1cccc(CC2CCN(C(=O)c3cnn4cccnc34)C2)c1 (stereo not given),inactive
25,O=C(Nc1nc2n(n1)C(c1ccc(F)cc1)C=C(c1ccc(Cl)cc1)N2)c1cccnc1 (stereo not given),inactive
26,Cc1cccc(CNC(=O)N2CCN(Cc3nc4cccnc4n3-c3ccc(F)cc3)CC2)c1,inactive
27,Cc1cccc(CN2CCCN(CC(=O)NCc3ccc(Cl)cc3)S2(=O)=O)c1,inactive

row,Compound,outcome
1,Cc1cc(C)nc(SC(C)c2n[nH]c(Cc3ccccc3)n2)n1 (stereo not given),inactive
2,Nc1ccc(S(=O)(=O)Nc2cccc(Cl)c2)cc1S(N)(=O)=O,active
3,OCc1csc(N2CCC(CO)(Cc3ccccc3Cl)CC2)n1,inactive
4,Cc1ccc(-c2cc(N3CCN(S(=O)(=O)c4ccccc4)CC3)ncn2)cc1,inactive
5,CCc1c(C)nc2ncnn2c1Sc1ccc(NS(=O)(=O)c2cc(OC)ccc2OC)cc1,inactive
6,CC(c1cccs1)N(C)Cc1cnc(-c2ccco2)nc1 (stereo not given),inactive
7,CCOC1CCN(Cc2cc3cc4c(cc3[nH]c2=O)CCC4)CC1,inactive
8,CCOc1ccc(S(=O)(=O)NCCn2c(-c3ccccc3)nc3cccnc32)cc1,inactive
9,COc1ccc(CNC(=O)N2CCN(c3cc(-c4ccc(OC)cc4)ncn3)CC2)cc1,inactive
10,CCOc1ccc(N2CC(NC(=O)CC)CC2=O)cc1 (stereo not given),inactive
11,OCCCc1nc2ccccc2n1-c1ccc2[nH]ccc2c1,inactive
12,Cc1ccsc1CN(C)C(=O)c1ccc(-c2ncn[nH]2)cc1,inactive
13,COCCNC(=O)Cn1c(C(=O)OC)cc2ccsc21,inactive
14,Cc1ccc(OCC(=O)Nc2cc(C)nn2-c2ncnc3c2cnn3-c2cccc(C)c2C)cc1,inactive
15,COc1ccccc1-c1nc(Cn2c(=O)c3cnc(-c4ccc(Cl)cc4)nc3n(C)c2=O)c(C)o1,inactive
16,Cc1ccc(C2=CC(c3ccc(F)cc3)n3nc(NC(=O)CC(C)C)nc3N2)cc1 (stereo not given),inactive
17,COCCNC(=O)C1(C)Cn2c(cc3ccsc32)C(=O)N1c1ccc(OC)cc1 (stereo not given),inactive
18,CC1CNC(=O)CCN1Cc1ccc2cccc(Cl)c2n1 (stereo not given),inactive
19,CCN(CC)Cc1cnc2c(C(=O)Nc3cccc4cc(C)oc34)cnn2c1,inactive
20,CCOc1ccc(C(=O)N2CCN(S(=O)(=O)c3cc4c5c(c3)CCN5C(=O)CC4)CC2)cc1,inactive
21,Nc1nc2c(c(-c3cccnc3)n1)CN(C(=O)c1cc(F)c(F)c(F)c1)C2,inactive
22,O=S(=O)(NCCn1c(-c2ccccc2)nc2cccnc21)c1ccc(Br)cc1,active
23,COc1cccc(C(=O)N(Cc2nc3nc(C)cc(C)n3n2)c2ccccc2)c1,inactive
24,Cc1cc(C)cc(Nc2nc(N3CCOCC3)nc3c2cnn3-c2ccccc2)c1,inactive
